In PubChem BioAssay (Tox21):
Where “and” joins values, the source holds several entries; their conditions need not be identical. Equal values may be shown once. Records with an inconclusive call do not appear. A call without a number means that no potency is given here. Where a structure was tested more than once in an assay, its records may differ in their call. Calls of active or inactive are those of the source. Unless noted, calls come from the whole dose curve.

Tests used:
[1] = Nuclear factor erythroid 2-related factor 2/antioxidant responsive element (Nrf2/ARE) small molecule agonists: qHTS cell viability counter screen in human keratinocytes (AID 1919968; active = well fitted curve in the direction sought with a large enough effect in the repeat runs; an effect the other way counts as inactive or inconclusive; note: nearly all actives have a fitted effect of over 55% in size; note: potency is the fitted concentration of half-maximal effect)
Summary of the method: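 Stably transfected HaCaT (KeratinoSens), 1,500/well. Test agents in DMSO were applied for 23 h, 37 C/5% CO2. CellTiter-Fluor was incubated 1 h before the fluorescence read.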

[2] = Nuclear factor erythroid 2-related factor 2/antioxidant responsive element (Nrf2/ARE) small molecule agonists: luciferase reporter gene qHTS assay in human keratinocytes (AID 1919969); note: nearly all actives have a fitted effect of over 35% in size; note: potency is the fitted concentration of half-maximal effect
[3] = target: Gonadotropin-releasing hormone receptor (Homo sapiens) (UniProt P30968); assay: Human gonadotropin-releasing hormone receptor (GnRHR) small molecule agonists, calcium flux assay in GnRHR-HEK293 cells (AID 1920063); note: nearly all actives have a fitted effect of over 35% in size
Summary of the method: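 Stable human GnRHR HEK293 line. 18 h plating, then calcium dye for 1 h at 37 C. Agonist-mode compound addition from DMSO stocks; fluorescence monitored 3 min.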

[4] = target: KiSS-1 receptor (Homo sapiens) (UniProt Q969F8); assay: Human kisspeptin (KISS1R) small molecule agonists, calcium flux assay in KISS1R-HEK293 cells (AID 1920064; active = well fitted curve in the direction sought with a large enough effect in the repeat runs; an effect the other way counts as inactive or inconclusive)
Summary of the method: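 After overnight (18 h) culture at 37 C/5% CO2, human KISS1R-HEK293 cells received calcium dye for 1 h, then test compound; emission at 540 nm (excitation 480 nm) was tracked for 3 min.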

[5] = G protein-coupled receptor (GPCR) small molecule agonists, calcium flux assay: HEK293 wild type cell line counter screen (AID 1920065)
Summary of the method: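 Following 18 h incubation at 37 C/5% CO2, plates got calcium dye for 1 h; compounds, ATP or DMSO were then pinned in and fluorescence followed kinetically (480/540 nm).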

[6] = p53 small molecule agonists, cell-based qHTS assay with human liver microsomes (AID 1963577);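 note: p53 response element beta-lactamase reporter cells with liver microsomes plus NADPH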
Summary of the method: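 HLM-supplemented p53RE-bla reporter assay: 16 h compound exposure at 37 C, microsomes and NADPH each 0.5 mg/mL final, read by fluorescence intensity.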

[7] = p53 small molecule agonists, cell-based qHTS assay with rat liver microsomes (AID 1963578)
Summary of the method: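 Quantitative HTS of the Tox21 10K library: p53RE-bla cells, rat liver microsomes plus NADPH at 0.5 mg/mL final each, 16 h at 37 C, beta-lactamase fluorescence detection.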

[8] = p53 small molecule agonists, cell-based qHTS assay with human liver microsomes: qHTS cell viability counter screen (AID 1963579); note: nearly all actives have a fitted effect of over 45% in size; note: potency is the fitted concentration of half-maximal effect
Summary of the method: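 Viability of p53RE-bla cells is measured as CellTiter-Glo luminescence following a 16 h, 37 C incubation with compound, liver microsomes from human donors and NADPH.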

[9] = p53 small molecule agonists, cell-based qHTS assay with rat liver microsomes: qHTS cell viability counter screen (AID 1963580); note: nearly all actives have a fitted effect of over 45% in size; note: potency is the fitted concentration of half-maximal effect
Summary of the method: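 Cytotoxicity counter screen: intracellular ATP measured by CellTiter-Glo luminescence in the same wells as the beta-lactamase reporter read, on HCT-116 p53RE-bla cells exposed 16 h at 37 C to compounds with rat liver microsomes and NADPH, each 0.5 mg/mL final.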

[10] = p53 small molecule agonists, cell-based qHTS assay: qHTS cell viability counter screen (AID 1963581); note: nearly all actives have a fitted effect of over 45% in size
Summary of the method: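 qHTS counter screen: 16 h compound exposure at 37 C of p53RE-bla HCT-116 cells (4,000 per well, seeded 5 h prior), cell viability by ATP luminescence.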

[11] = target: 5-hydroxytryptamine receptor 2A (Homo sapiens) (UniProt P28223); assay: 5-hydroxytryptamine receptor 2A (HTR2A) small molecule agonists, cell-based qHTS assay (AID 1963587); note: nearly all actives have a fitted effect of over 30% in size
Summary of the method: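 CHO cells stably expressing human HTR2A, plated 18 h, loaded with calcium dye 1 h at 37 C. Agonist mode: compounds added and intracellular calcium fluorescence recorded kinetically for 2 min at 1 sec intervals.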

[12] = target: Muscarinic acetylcholine receptor M1 (Homo sapiens) (UniProt P11229); assay: Cholinergic receptor muscarinic 1 (CHRM1) small molecule antagonists, cell-based qHTS assay (AID 1963588); note: nearly all actives have a fitted effect of over 40% in size
Summary of the method: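 Compounds were tested at 15 concentrations in three independent runs. Dye-loaded CHRM1-CHO cells were exposed 5 min at room temperature before stimulation by acetylcholine added at 50nM. Intracellular calcium was read kinetically on FDSS for 3 min.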

[13] = target: Muscarinic acetylcholine receptor M1 (Homo sapiens) (UniProt P11229); assay: Cholinergic receptor muscarinic 1 (CHRM1) small molecule agonists, cell-based qHTS assay (AID 1963589); note: nearly all actives have a fitted effect of over 35% in size
Summary of the method: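 Kinetic fluorescence (1 s intervals) of calcium-sensitive dye in human M1 CHO cells after compound addition; cells pre-incubated 18 h at 37 C/5% CO2 and dye-loaded 1 h.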

[14] = cAMP Responsive Elements (CRE) small molecule agonists, cell-based qHTS assay (AID 1963590)
Summary of the method: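 Test agents in DMSO were incubated 3 h at 37 C/5% CO2 with CRE-bla HEK 293T cells seeded 18 h earlier; LiveBLAzer B/G FRET substrate was added and read after 2 h at room temperature.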

[15] = cAMP Responsive Elements (CRE) small molecule antagonists, cell-based qHTS assay (AID 1963591; active = well fitted inhibition curve with a large enough effect in the signal ratio in the repeat runs, not every such curve was filed as active; the % refers to the signal ratio)
Summary of the method: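 Reporter line CRE-bla HEK 293T in dialyzed-FBS DMEM; cells preincubated 18 h, treated 3 h with compound plus NKH477 (0.25 uM final); LiveBLAzer FRET, 2 h RT.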

[16] = target: Beta-2 adrenergic receptor (Homo sapiens) (UniProt P07550); assay: Adrenergic beta2 receptor (ADRB2) small molecule antagonists, cell-based qHTS assay (AID 1963592); note: series mostly up to about 92 µM; nearly all actives have a fitted effect of over 50% in size
Summary of the method: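 Assay format: CHO-ADRB2 cells, 18-20hr seeding at 37C/5% CO2, then compound plus 1nM isoproterenol agonist mix for 0.5hr RT. Homogeneous time-resolved fluorescence cAMP detection after 1hr, expressed as 665/615 nm ratio.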

[17] = target: Beta-2 adrenergic receptor (Homo sapiens) (UniProt P07550); assay: Adrenergic beta2 receptor (ADRB2) small molecule agonists, cell-based qHTS assay (AID 1963593);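 note: CHO cells stably overexpressing human ADRB2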
Summary of the method: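 CHO cells stably over-expressing ADRB2 were plated overnight at 37C, then dosed with compounds plus a stimulation mix containing 100uM IBMX and 25uM Ro-20-1724 for 0.5hr at room temperature. cAMP was measured by HTRF competition, 1hr.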

[18] = target: D(2) dopamine receptor (Homo sapiens) (UniProt P14416); assay: Dopamine D2 receptor (DRD2) small molecule agonists, cell-based qHTS assay (AID 1963594); note: nearly all actives have a fitted effect of over 35% in size
Summary of the method: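 HEK293 cells stably expressing human DRD2, pre-treated with PDE inhibitor Ro20-1724 (0.1 mM final) and compound 10 min at room temperature, then stimulated with NKH477 (200nM […]) for 30 min. cAMP read by HTRF (665/620 nm).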

[19] = target: D(2) dopamine receptor (Homo sapiens) (UniProt P14416); assay: Dopamine D2 receptor (DRD2) small molecule antagonists, cell-based qHTS assay (AID 1963595; active = well fitted inhibition curve with a large enough effect in the signal ratio in the repeat runs, with a control signal flat; the % refers to the signal ratio; note: potency is the fitted concentration of half-maximal effect)
Summary of the method: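 HTRF cAMP read-out at 665 and 620 nm emission (340 nm excitation). Antagonist mode: compounds were tested against 12 nM quinpirole in DRD2-HEK293 cells, with 200 nM NKH477 raising cAMP and 0.1 mM Ro20-1724 blocking its breakdown.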

[20] = target: 5-hydroxytryptamine receptor 2A (Homo sapiens) (UniProt P28223); assay: 5-hydroxytryptamine receptor 2A (HTR2A) small molecule antagonists, cell-based qHTS assay (AID 1963586); note: nearly all actives have a fitted effect of over 45% in size; note: potency is the fitted concentration of half-maximal effect
Summary of the method: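 CHO cells stably expressing human HTR2A were plated for 18 h at 37 C, then loaded with calcium dye for 1 h. Compounds were preincubated 5 min at room temperature before DOI (4 nM solution) was added. Kinetic fluorescence was read for 3 min.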

Gonadotropin-releasing hormone receptor (Homo sapiens), sequence (P30968 whole entry, looked up): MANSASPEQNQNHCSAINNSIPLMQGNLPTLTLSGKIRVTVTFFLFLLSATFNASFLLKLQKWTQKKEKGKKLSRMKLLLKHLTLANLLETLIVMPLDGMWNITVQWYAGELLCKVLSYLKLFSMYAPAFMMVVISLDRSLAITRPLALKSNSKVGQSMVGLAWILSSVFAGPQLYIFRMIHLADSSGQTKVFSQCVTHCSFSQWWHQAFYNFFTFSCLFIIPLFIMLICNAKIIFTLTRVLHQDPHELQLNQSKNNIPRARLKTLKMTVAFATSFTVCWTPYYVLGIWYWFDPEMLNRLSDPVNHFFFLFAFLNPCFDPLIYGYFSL
D(2) dopamine receptor (Homo sapiens), sequence (P14416 whole entry, looked up): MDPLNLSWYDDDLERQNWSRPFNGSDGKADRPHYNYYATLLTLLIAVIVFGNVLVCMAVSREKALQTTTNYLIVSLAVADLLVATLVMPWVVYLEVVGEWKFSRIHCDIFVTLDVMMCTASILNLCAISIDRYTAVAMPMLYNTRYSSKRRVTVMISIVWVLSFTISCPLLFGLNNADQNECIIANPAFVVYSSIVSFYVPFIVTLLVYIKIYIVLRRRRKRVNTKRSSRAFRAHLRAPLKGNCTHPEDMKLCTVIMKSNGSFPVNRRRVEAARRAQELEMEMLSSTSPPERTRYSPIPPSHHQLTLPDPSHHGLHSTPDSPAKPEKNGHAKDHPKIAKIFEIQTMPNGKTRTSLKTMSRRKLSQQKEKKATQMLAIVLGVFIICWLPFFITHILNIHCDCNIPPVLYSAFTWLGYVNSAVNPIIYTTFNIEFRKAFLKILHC
Beta-2 adrenergic receptor (Homo sapiens), sequence (P07550 whole entry, looked up): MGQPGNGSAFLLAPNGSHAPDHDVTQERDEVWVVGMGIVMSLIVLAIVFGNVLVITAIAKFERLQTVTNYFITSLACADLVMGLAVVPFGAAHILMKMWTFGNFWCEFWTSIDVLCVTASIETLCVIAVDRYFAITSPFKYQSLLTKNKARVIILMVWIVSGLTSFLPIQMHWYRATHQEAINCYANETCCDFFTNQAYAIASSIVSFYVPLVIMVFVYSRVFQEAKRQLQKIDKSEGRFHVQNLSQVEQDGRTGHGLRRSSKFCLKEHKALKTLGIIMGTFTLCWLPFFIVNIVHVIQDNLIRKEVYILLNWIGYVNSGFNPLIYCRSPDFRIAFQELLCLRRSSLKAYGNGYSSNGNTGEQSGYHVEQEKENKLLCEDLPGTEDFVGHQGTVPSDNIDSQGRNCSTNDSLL
5-hydroxytryptamine receptor 2A (Homo sapiens), sequence (P28223 whole entry, looked up): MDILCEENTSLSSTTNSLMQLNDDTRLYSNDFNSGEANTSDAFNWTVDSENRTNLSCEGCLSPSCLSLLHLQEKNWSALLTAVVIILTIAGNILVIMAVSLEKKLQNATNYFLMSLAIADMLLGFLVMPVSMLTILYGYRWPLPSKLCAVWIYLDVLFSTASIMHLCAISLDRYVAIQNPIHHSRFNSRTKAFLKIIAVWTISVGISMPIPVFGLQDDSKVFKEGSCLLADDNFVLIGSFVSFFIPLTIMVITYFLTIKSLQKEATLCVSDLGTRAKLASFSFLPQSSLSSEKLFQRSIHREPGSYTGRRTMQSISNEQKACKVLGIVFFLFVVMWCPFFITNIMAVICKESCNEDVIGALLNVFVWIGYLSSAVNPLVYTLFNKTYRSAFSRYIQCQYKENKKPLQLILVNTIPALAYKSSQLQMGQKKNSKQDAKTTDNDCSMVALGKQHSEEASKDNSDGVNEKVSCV
KiSS-1 receptor (Homo sapiens), sequence (Q969F8 whole entry, looked up): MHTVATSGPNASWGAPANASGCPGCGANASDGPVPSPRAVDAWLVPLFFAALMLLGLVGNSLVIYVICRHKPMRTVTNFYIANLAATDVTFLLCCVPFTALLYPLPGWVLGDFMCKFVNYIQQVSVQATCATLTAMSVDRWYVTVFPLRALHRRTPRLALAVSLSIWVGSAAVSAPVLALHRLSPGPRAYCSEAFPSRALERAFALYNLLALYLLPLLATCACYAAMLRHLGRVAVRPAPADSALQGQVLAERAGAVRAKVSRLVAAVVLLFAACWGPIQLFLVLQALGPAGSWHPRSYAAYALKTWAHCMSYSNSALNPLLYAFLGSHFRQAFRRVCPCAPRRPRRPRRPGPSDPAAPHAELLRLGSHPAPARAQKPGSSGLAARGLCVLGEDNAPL
Muscarinic acetylcholine receptor M1 (Homo sapiens), sequence (P11229 whole entry, looked up): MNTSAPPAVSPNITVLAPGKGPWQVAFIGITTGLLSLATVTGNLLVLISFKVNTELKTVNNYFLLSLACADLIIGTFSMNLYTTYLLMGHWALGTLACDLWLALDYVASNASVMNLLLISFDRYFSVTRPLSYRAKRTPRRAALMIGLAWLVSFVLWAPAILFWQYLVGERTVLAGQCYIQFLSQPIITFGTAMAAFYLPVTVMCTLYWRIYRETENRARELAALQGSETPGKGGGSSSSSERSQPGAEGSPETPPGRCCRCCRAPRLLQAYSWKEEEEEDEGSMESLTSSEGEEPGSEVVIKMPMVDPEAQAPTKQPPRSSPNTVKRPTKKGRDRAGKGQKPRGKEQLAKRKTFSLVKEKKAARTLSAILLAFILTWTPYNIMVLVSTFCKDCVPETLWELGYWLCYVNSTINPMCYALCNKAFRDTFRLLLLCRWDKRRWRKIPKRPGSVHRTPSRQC

SMILES	Potency [1]	Potency [2]	Potency [3]	Potency [4]	Potency [5]	Potency [6]	Potency [7]	Potency [8]	Potency [9]	Potency [10]	Potency [11]	Potency [12]	Potency [13]	Potency [14]	Potency [15]	Potency [16]	Potency [17]	Potency [18]	Potency [19]	Potency [20]
CC1=C(O)C(=O)OC1C (stereo unspecified)	inactive	inactive	inactive	inactive	inactive	inactive	inactive	inactive	inactive	inactive	inactive	inactive	inactive	inactive	inactive	inactive	inactive	inactive	inactive	
O=C(O)c1cc(-c2ccccc2)nc2ccccc12	inactive	inactive	inactive	inactive	inactive	inactive	inactive	inactive	inactive	inactive	inactive	inactive	inactive		inactive	inactive	inactive	inactive	inactive	inactive
C=CC(=O)OCCOC(=O)C=C	inactive	68.6 µM (active)	inactive	inactive	inactive	inactive	inactive	inactive	inactive	inactive	inactive	inactive	inactive	inactive		inactive	inactive	inactive	inactive	inactive
CCCCSCCCC	inactive	inactive	inactive	inactive	inactive	inactive	inactive	inactive	inactive	inactive	inactive	inactive	inactive	inactive	inactive	inactive			inactive	inactive
O=C1CC2CC1C1CCCC21 (stereo unspecified)	inactive	inactive	inactive	inactive	inactive	inactive	inactive	inactive	inactive	inactive	inactive	inactive	inactive	inactive	inactive		inactive	inactive	inactive	inactive
CCOC(=O)c1ccc(OCCN2C[C@H](O)[C@@H](O)[C@H](O)[C@H]2CO)cc1	inactive	inactive	inactive	inactive	inactive	inactive	inactive	inactive	inactive		inactive	inactive	inactive	inactive	inactive	inactive	inactive	inactive	inactive	inactive
CC1(C)C(C=C(Cl)Cl)C1C(=O)OCc1cccc(Oc2ccccc2)c1 (stereo unspecified)	inactive	inactive	inactive	inactive	inactive	inactive	inactive	inactive	inactive	inactive	inactive	inactive	inactive	inactive	inactive			inactive	inactive	inactive
CCOc1cc(NC(C)=O)ccc1C(=O)OC	inactive	inactive	inactive	inactive	inactive	inactive	inactive	inactive	inactive	inactive	inactive		inactive	inactive	inactive	inactive	inactive	inactive	inactive	inactive
CSc1ccc2c(c1)N(CCC1CCCCN1C)c1ccccc1S2 (stereo unspecified)	24.2 µM (active) and 26.6 µM (active)	inactive	inactive	inactive	inactive	inactive	inactive	45.6 µM (active) and inactive	40.6 µM (active) and inactive	inactive						inactive	inactive	inactive		
CN(CCOc1ccc(CC2SC(=O)NC2=O)cc1)c1ccccn1 (stereo unspecified)	inactive	inactive	inactive	inactive	inactive	inactive	inactive	inactive	inactive	inactive						inactive		inactive	inactive	
C1CCC2OC2C1 (stereo unspecified)	inactive	inactive	inactive	inactive	inactive	inactive	inactive	inactive	inactive	inactive	inactive	inactive	inactive		inactive	inactive		inactive		inactive
COC(C)(C)CCO	inactive	inactive	inactive	inactive	inactive	inactive	inactive	inactive	inactive		inactive	inactive	inactive	inactive	inactive	inactive	inactive	inactive		inactive
N#CCC(=O)O	inactive	inactive	inactive	inactive	inactive	inactive	inactive	inactive	inactive		inactive	inactive	inactive	inactive	inactive	inactive	inactive	inactive	inactive	inactive
O=C(c1ccc(O)cc1O)c1ccc(O)cc1O	inactive	inactive	inactive	inactive	inactive	inactive	inactive	inactive	inactive	inactive	inactive	inactive	inactive					inactive	inactive	inactive
CC(=O)Nc1c(I)cc(I)c(C(=O)O)c1I	inactive	inactive	inactive	inactive	inactive	inactive	inactive	inactive	inactive		inactive	inactive	inactive	inactive	inactive	inactive		inactive	inactive	inactive
CC1=C(CC(=O)O)c2cc(F)ccc2/C1=C\c1ccc(S(C)=O)cc1 (stereo unspecified)	inactive	inactive	inactive	inactive	inactive	inactive	inactive	inactive	inactive	inactive						inactive	inactive	inactive	inactive	
CC(=C(CCOC(=O)C(C)C)SSC(CCOC(=O)C(C)C)=C(C)N(C=O)Cc1cnc(C)nc1N)N(C=O)Cc1cnc(C)nc1N	inactive	inactive	inactive	inactive	inactive	inactive	inactive	inactive	inactive		inactive	inactive	inactive	inactive	inactive	inactive		inactive		inactive
CCc1c(C(=O)O)c(=O)cnn1-c1ccc(Cl)cc1	inactive	inactive	inactive	inactive	inactive	inactive	inactive	inactive	inactive		inactive	inactive	inactive	inactive	inactive	inactive		inactive		inactive
c1cnccn1	inactive	inactive	inactive	inactive	inactive	inactive	inactive	inactive	inactive		inactive	inactive	inactive		inactive	inactive		inactive	inactive	inactive
NC(=O)c1cccc([N+](=O)[O-])c1	inactive	inactive	inactive	inactive	inactive	inactive	inactive	inactive	inactive		inactive	inactive	inactive		inactive	inactive			inactive	inactive
Oc1ccccc1O	inactive	inactive	inactive	inactive	inactive	inactive	inactive	inactive	inactive					inactive	inactive	inactive		inactive	inactive	
CCn1c2ccccc2c2ccccc21	inactive	inactive	inactive	inactive	inactive	inactive	inactive	inactive	inactive		inactive	inactive	inactive	inactive	inactive	inactive		inactive	inactive	inactive
CC[C@]12CCCN3CCc4c(n(c5ccccc45)[C@@](O)(C(=O)OC)C1)[C@@H]32	inactive	inactive	inactive	inactive	inactive	inactive	inactive	inactive	inactive			inactive	inactive	inactive	inactive	inactive	inactive	inactive	inactive	inactive
CCc1ccc(C=O)cc1	inactive	inactive	inactive	inactive	inactive	inactive	inactive	inactive	inactive		inactive	inactive	inactive		inactive	inactive	inactive	inactive	inactive	inactive
CCN1CCC[C@H]1CNC(=O)c1c(O)c(Cl)cc(Cl)c1OC	inactive	inactive	inactive	inactive	inactive	inactive	inactive	inactive	inactive		inactive		inactive	inactive	inactive	inactive		inactive		18.3 µM (active)
c1ccc(CNc2ncnc3c2ncn3C2CCCCO2)cc1 (stereo unspecified)	inactive	1.72 µM (active)	inactive	inactive	inactive	inactive	inactive	inactive	inactive			inactive	inactive	inactive	inactive	inactive		inactive	inactive	inactive
CC1(C)C(O)C(C)(C)C1O (stereo unspecified)	inactive	inactive	inactive	inactive	inactive	inactive	inactive	inactive	inactive		inactive	inactive	inactive		inactive	inactive	inactive	inactive	inactive	inactive
Nc1nccs1	inactive	inactive	inactive	inactive	inactive	inactive	inactive	inactive	inactive		inactive	inactive	inactive	inactive	inactive	inactive		inactive	inactive	inactive
CCc1c(Br)c(Br)c(Br)c(Br)c1Br	inactive	inactive	inactive	inactive	inactive	inactive	inactive	inactive	inactive		inactive	inactive	inactive	inactive	inactive		inactive	inactive	inactive	inactive
Clc1ccccc1C(c1ccccc1)(c1ccccc1)n1ccnc1	30.6 µM (active)	inactive	inactive	inactive	inactive	inactive	inactive	inactive	inactive							inactive			61.1 µM (active)	
